# Test results as given in PubChem BioAssay (NCI).
# Compounds without any hit were thinned out: in the full panel of roughly 83,000, 20% have a hit.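 Each cell line was grown in a 96-well plate and treated with one concentration of compound for 48 hours. Values below 10 were considered active.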 Unmarked numbers belong to inactive results. Activity calls are given as the source filed them.
# Tested on: HOP-92 NSCLC
# Assay: NCI-60 one-dose screen, 48 h (100 = growth as untreated, 0 = no growth, -100 = all killed)
# Details: 10 µM unless noted
row,SMILES,growth
1,COc1ccc(/C=C/C(=O)/C=C(/C=C/c2ccc(OC)c(OC)c2)OB(F)F)cc1OC,56.8%
2,COc1cc(/C=C/C(=O)/C=C/c2cc3ccc(Cl)cc3[nH]c2=O)ccc1O,77.4%
3,CCCCn1c(=O)c(/C=C/C(=O)/C=C/c2cc3ccccc3n(CCCC)c2=O)cc2ccccc21,64.4%
4,COc1ccc(-c2nc(C#N)c(NCC(c3ccco3)N3CCCC3)o2)cc1 (stereo not drawn),58.2%
5,N#C/C(=C/c1ccc(O)c([N+](=O)[O-])c1)c1nc(-c2ccc([N+](=O)[O-])cc2)cs1,-8.22% (active)
6,C=C1C(=O)O[C@H]2[C@H]1CC/C(COC(=O)CCCCC(=O)OC/C1=C/CC[C@@]3(C)O[C@H]3[C@H]3OC(=O)C(=C)[C@@H]3CC1)=C\CC[C@@]1(C)O[C@@H]21,61.1%
7,CCOC(=O)c1c(C(F)(F)F)n([O-])c2ccc(Cl)cc2[n+]1=O,-78.2% (active)
8,COc1ccc(-c2nc(C#N)c(NCC(c3ccc(Cl)cc3)N3CCCCC3)o2)cc1 (stereo not drawn),89.3%
9,O=CN1N=C(c2ccc(Cl)cc2)CC1c1cccc(Nc2ccnc3cc(C(F)(F)F)ccc23)c1 (stereo not drawn),66.3%
10,O=C(CCCCCCCCC(=O)Nc1cccc(C2=NCCN2)c1)Nc1cccc(C2=NCCN2)c1,90.5%
11,CCOC(=O)C1CCN(S(=O)(=O)/N=C2/NC(=O)NC2=C(Cl)Cl)CC1,-73.9% (active)
12,S=c1ssnc1-c1cc2ccccc2o1,4.61% (active)
13,NS(=O)(=O)c1ccc(C2C3=C(CCCC3=O)OC3=C2C(=O)c2ccccc2C3=O)cc1 (stereo not drawn),-31.7% (active)
14,C=C1C(=O)O[C@H]2[C@H]1CCC(/C=N/c1ncc(Br)cc1N)=C\CC[C@@]1(C)O[C@@H]21,-15.2% (active)
15,C#Cc1ccccc1NC(=O)c1sc2nc3c(cc2c1N)CCCCC3,93.2%
16,NS(=O)(=O)c1ccc(-n2nc(-c3ccccc3)ccc2=O)cc1,97.1%
17,COc1ccc(-c2nnc(N3CCN(C(=O)CN4CCN(c5ccc(OC)cc5)CC4)CC3)nc2-c2ccc(OC)cc2)cc1,-62.9% (active)

row,SMILES,growth
1,N#Cc1ccc(Oc2ccc3ccc(=O)oc3c2)cc1,67%
2,CC1CCCN(CCCCCOc2ccc3oc4ccccc4c(=O)c3c2)C1 (stereo not drawn),90.2%
3,CS(=O)(=O)O[C@@H]1C(=O)N(c2cc3c4ccccc4ccc3c3ccccc23)[C@H]1c1ccc(F)cn1,57%
4,C=C1C(=O)O[C@H]2[C@H]1CC/C(C=Nc1c(N)cc(F)cc1Br)=C\CC[C@@]1(C)O[C@@H]21,97.3%
5,Cc1ccc(SC2c3ccc(C)cc3Oc3nc(N)c(C#N)c(N)c32)cc1 (stereo not drawn),66.6%
6,O=C(Nc1nccs1)c1noc2ccccc12,76.2%
7,C=C(C)[C@@H]1CC[C@]2(C(=O)OCCCC[P+](c3ccccc3)(c3ccccc3)c3ccccc3)CC[C@]3(C)[C@H](CC[C@@H]4[C@@]5(C)CC[C@H](OC(=O)C(Cl)Cl)C(C)(C)[C@@H]5CC[C@]43C)[C@@H]12,-67.4% (active)
8,Cc1cc2ccccc2c[n+]1CC(=O)c1ccc(-c2ccccc2)cc1,27.8%
9,O=C1Nc2ccc(Cl)cc2/C1=N/c1nc(-c2ccc(F)cc2)cs1,34.3%
10,COc1cc(/C=N/Nc2nc(-c3ccc(F)cc3)c(C#N)c(N3CCOCC3)n2)ccc1O,80%
11,C=C(C)[C@@H]1CC[C@]2(C(=O)N=C=S)CC[C@]3(C)[C@H](CC[C@@H]4[C@@]5(C)CCC(=O)C(C)(C)[C@@H]5CC[C@]43C)[C@@H]12,18.2%
12,CC1(C)[C@@H](O)CC[C@]2(C)[C@H]3CC[C@@H]4[C@H]5[C@H](c6cn(-c7ccccc7)nn6)CC[C@]5(CO)CC[C@@]4(C)[C@]3(C)CC[C@@H]12,100%
13,COc1cc(/C=C/C(=O)c2ccc(NC(=O)CSc3nnc(-c4cc(OC)c(OC)c(OC)c4)n3-c3ccccc3)cc2)cc(OC)c1OC,53.9%
14,O=c1c2ccccc2n(CC(O)CN2CCCC2)c2c(Br)cccc12 (stereo not drawn),90.2%
15,COc1cc(-c2cn(-c3ccc(Cl)c(Cl)c3)c(=O)[nH]2)cc(OC)c1OC,82%
16,COC(=O)c1ccc2c(c1)n(Cc1ccc3ccccc3c1)c[n+]2Cc1ccc2ccccc2c1,-10.7% (active)
